HPGD inh = qHTS Assay for Inhibitors of HPGD (15-Hydroxyprostaglandin Dehydrogenase). Potency, µM, without a hit: at the highest dose activity change, negative = inhibition, most hits filed as inhibitors. purified HPGD, NADH fluorescence kinetic, PGE2 substrate. 150,000 compounds, 4.3% hits; active = well fitted inhibition curve with a large enough effect, not every such curve was filed as active; inconclusive = small, poorly fitted or top-dose-only effect, or another doubt; inactive = no such curve, though single readings can be large or run the other way; also: potency is read from the fitted curve at half-maximal effect
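20 nM HPGD preincubated 15 min at room temperature with compound in 50 mM Tris-HCl pH 8, 0.01% Tween 20. Started with 1 mM NAD+ and 30 uM prostaglandin E2; NADH fluorescence (360/450 nm) read 5 times over 30-s intervals, last minus first.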
PNC assembly inh = High Content Assay for Compounds that inhibit the Assembly of the Perinucleolar Compartment | PC3M PTB-GFP, PNC prevalence imaging, 16 h; stronger effect = lower value | 140,000 compounds, 3.1% hits | activity change (PNC), negative = inhibition, % at 10 µM;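 active = readout at or below -70, meaning at least 70% loss of cells showing the perinucleolar compartment, a nuclear body marking cancer cells; inconclusive = readout between -30 and a set limit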;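 also: plate controls were DMSO wells for no effect and camptothecin positive control wells for full effect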
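Read-out is percentage of cells bearing a perinucleolar compartment, from automated 20x imaging of fixed, Hoechst-stained PC3M PTB-GFP cells. Cells were seeded 4 h, then exposed 16 h to compound (23 nl of library stock) in duplicate plates.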
ALOX12 inhib = qHTS Assay for Inhibitors of 12-hLO (12-human lipoxygenase); Potency, µM (series often up to 57.1 µM), without a hit: at the highest dose activity change, negative = inhibition, hits mostly inhibitors; purified 12-hLO, xylenol orange hydroperoxide absorbance; 150,000 compounds, 0.12% hits; Polyunsaturated fatty acid lipoxygenase ALOX12 (Homo sapiens), P18054; also: potency is read from the fitted curve at half-maximal effect; nearly all actives have a fitted effect of over 55% in size
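Lipoxygenase turnover measured by absorbance at 573 and 405 nm after Fe-XO development. Human 12hLO 150 nM, arachidonate 40 uM, pH 7.0 Hepes buffer with detergent; 15 min compound preincubation, 30 min reaction.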
GLA inh pH 4.5 = qHTS Assay for Inhibitors of Human alpha-Galactosidase at pH 4.5; purified enzyme, 4-MU-alpha-Gal fluorescence, pH 4.5; activity change, negative = inhibition, % at 105 µM; 230,000 tested, under 10 active; AID 1467, 2008; Alpha-galactosidase A (Homo sapiens), P06280;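 also: 0% = full activity with enzyme and -100% = basal without enzyme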
Target sequence (P06280 whole entry, looked up): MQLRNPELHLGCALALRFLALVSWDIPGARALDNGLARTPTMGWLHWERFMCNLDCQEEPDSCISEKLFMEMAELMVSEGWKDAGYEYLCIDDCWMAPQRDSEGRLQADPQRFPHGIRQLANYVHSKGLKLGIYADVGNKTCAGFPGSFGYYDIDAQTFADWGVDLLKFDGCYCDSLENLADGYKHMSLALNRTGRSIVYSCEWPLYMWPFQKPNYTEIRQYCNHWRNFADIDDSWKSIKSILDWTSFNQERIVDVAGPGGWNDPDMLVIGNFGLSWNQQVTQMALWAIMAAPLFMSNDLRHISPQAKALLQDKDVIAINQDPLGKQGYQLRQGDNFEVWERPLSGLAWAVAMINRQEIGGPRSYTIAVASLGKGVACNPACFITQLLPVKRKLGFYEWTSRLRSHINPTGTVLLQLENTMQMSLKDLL
aGal spleen mod = qHTS Assay for Inhibitors and Activators of Human alpha-Galactosidase From Spleen Homogenate | Potency, µM (series often up to 80 µM), for inactives: top-dose activity change, negative = inhibition, most hits filed as inhibitors | human spleen homogenate, 4MU-alpha-Gal fluorescence, 40 min | 240,000 compounds, 0.008% hits;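 also: potency is read from the fitted curve at half-maximal effect; 0% = enzyme with vehicle and -100% = no enzyme basal signal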
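Human spleen homogenate (1 ug) was the enzyme source, with 4-methylumbelliferyl-alpha-D-galactopyranoside (1 mM final) in pH 5.0 citrate buffer with 0.01% Tween-20. Compounds were titrated; after 40 min at 37C, NaOH/glycine stop, 4-MU fluorescence read; AC50 from Hill fits.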
ALDH1A1 block = qHTS Assay for Inhibitors of Aldehyde Dehydrogenase 1 (ALDH1A1); Purified ALDH1A1, NADH fluorescence, propionaldehyde substrate; Potency, µM (doses to about 75.3 µM), for the others: at the highest dose activity, negative = inhibition, actives largely listed as inhibitors; 220,000 compounds, 7.3% hits; AID 1030, 2008; active = well fitted inhibition curve with a large enough effect, not every such curve was filed as active; inconclusive = small, poorly fitted or top-dose-only effect, or another doubt; inactive = no such curve, though single readings can be large or run the other way;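 also: potency is read from the fitted curve at half-maximal effect; plate controls were no enzyme wells and a reference inhibitor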
Active calls of the source: *; ? = inconclusive; · = no result shown; [ ] = dose if it differs, or a comment. This is a sample that favours compounds with a hit; in the whole collection about 10% have one here. Unless noted, calls follow the shape of the dose curve; as a rule, active = well fitted curve in the direction sought with a large enough effect; inconclusive = small, poorly fitted or top-dose-only effect, or another doubt; inactive = no such curve, though single readings can be large; an effect the other way counts as inactive or inconclusive. Unless noted, % is scaled to controls: 0 for no effect and ±100 for the full control effect.

SMILES	HPGD inh	PNC assembly inh	ALOX12 inhib	GLA inh pH 4.5	aGal spleen mod	ALDH1A1 block
CCOCC(=O)Nc1cc([N+](=O)[O-])ccc1OC	·	·	·	4	4%	22µM*
O=C(Nc1ccc(C2CC2(Cl)Cl)cc1)c1ccccc1Br (centres undefined)	16µM*	-20	5%	-2	2%	7%
CCOc1ccc(N2C(=O)C3Sc4[nH]c(=O)sc4C(c4ccc(OC)c(OC)c4)C3C2=O)cc1 (centres undefined)	·	·	·	6	2%	·
CC(C)CNS(=O)(=O)c1ccc(CCC(=O)N2CCN(c3ccc(F)cc3)CC2)cc1	·	·	·	1	-1%	?
NS(=O)(=O)c1ccc(CCNC(=O)C2CCC(Cn3c(=S)[nH]c4ccccc4c3=O)CC2)cc1 (centres undefined)	·	·	·	-2	-1%	17%
CC(=O)N1C(=O)/C(=C2\SC(=S)N(c3c(C)n(C)n(-c4ccccc4)c3=O)C2=O)c2ccccc21	-4%	-18	-4%	-12	-4%	10µM*
COc1ccc2c(c1)c1ccc3c(c1n2C)C(=O)C=CC3=O	·	·	·	-12	-2%	0.28µM*
CC(=O)N1CCCc2cc(S(=O)(=O)N3CCC(C)CC3)ccc21	-10%	24	-7%	9	6%	-16%
Cc1cc(C(=O)Nc2cccc(C(=O)O)c2)c(C)o1	-3%	-18	6%	3	3%	-4%
COc1ccc(C(=O)N2CCC(O)(c3ccc(Cl)cc3)CC2)cc1OC	·	·	·	-6	-10%	·
O=C(CSc1nnc2ccc(-c3ccc(F)cc3)nn12)N1CCCC1	·	·	·	0	3%	1%
Cc1ccc(C(=O)N/N=C\c2cccn2C)cn1	14µM*	-26	-13%	-3	2%	-4%
COc1ccc(-n2cc3c(-c4cccc(Br)c4)nnc(C)c3n2)cc1	-16%	34	-4%	-2	0%	-7%
COC(=O)c1sccc1NC(=S)N(C)C1CCCCC1	·	·	·	3[21.1 µM]	-9%	0.35µM*
O=C(CCCCCCN1C(=O)c2ccccc2C1=O)Nc1nccs1	7.9µM*	176	5%	-9	-4%	-8%
Cc1ccc(-c2nnc(-c3ccccc3)c(-c3ccccc3)n2)cc1	-8%	0	2%	-19	9%	?
Cc1cc(C(=O)NCc2ccco2)cs1	16µM*	?	5%	-5	4%	?
Cc1nc(N2CCCCC2)c(C#N)c(C)c1[N+](=O)[O-]	·	·	·	-1	4%	-12%
O=C(NC1CCCC1)C(c1ccncc1)N(Cc1ccccc1)C(=O)Cc1cccs1 (centres undefined)	-23%	-4	2%	6	15%	?
CCCCCCCCC1CO1 (centres undefined)	-2%	·	-9%	·	-6%	-4%
Cc1ccc(C)c(S(=O)(=O)N2CCC(c3nc4c(nnn4Cc4ccc(F)cc4)c(=O)[nH]3)CC2)c1	13µM*	-20	-8%	-23	5%	-10%
Cc1cc(-n2c(C)cc(C(=O)CN3C(=O)NC4(CCCCC4)C3=O)c2C)no1	-11%	?	-1%	-4	7%	-6%
CCOC(=O)Cc1csc(NC(=O)CCS(=O)(=O)Cc2ccccc2)n1	-4%	29	-3%	-11	3%	20µM*
COc1ccc(O)c(C(=O)c2cc(C#N)c(=O)n(CC3CCCO3)c2)c1 (centres undefined)	-28%	-4	-9%	-5	0%	25µM*
COc1ccc(C(=O)c2ccc(OC)c(Br)c2)cc1Br	-16%	?	-1%	-11	4%	20µM*
Cc1ccccc1OCC1CN(CN2CCOCC2)C(=O)O1 (centres undefined)	-1%	-87*	3%	8	4%	3%
COc1ccc(Oc2ncc3nc(CCc4ccccc4)c(=O)n(C4CC4)c3n2)cc1	-27%	·	-3%	·	-10%	?

Screening data from PubChem.
